KB-3-1 tox: kills parental KB-3-1 adenocarcinoma cells | KB-3-1 viability, CellTiter-Glo ATP luminescence, 72 h | Potency, µM (doses to about 46.1 µM), most hits filed as cytotoxic | 1.4% of 400,000 active | AID 1347075; further: on the % scale 0 is the no-effect control and ±100 the full control effect; nearly all actives have a fitted effect of over 60% in size
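Viability of parental KB-3-1 cells, measured by CellTiter-Glo luminescence, followed a 72 h incubation at 37 °C with pinned compounds in phenol-red-free DMEM containing 10% FBS.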
MCF10A rereplic: DNA re-replication induction in MCF 10a cells; Potency, µM (highest dose often 46.1 µM), for the others: at the highest dose activity, positive = re-replication, usual class: activators; MCF 10A DNA re-replication, Hoechst nuclear intensity, 48 h; AID 624296; 2.9% of 350,000 active; further: % of control where 0% means no effect; nearly all actives have a fitted effect of over 50% in size
KB-V1 MDR tox: KB-V1 MDR subline cytotoxicity; KB-V1 MDR cells viability, CellTiter-Glo, 72 h; Potency, µM (titrated, usually from 46.1 µM), most hits filed as cytotoxic; 3.4% of 400,000 active; AID 1347076; further: on the % scale 0 is the no-effect control and ±100 the full control effect; nearly all actives have a fitted effect of over 60% in size
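Potencies derive from concentration-effect curves fitted to normalized luminescence (CellTiter-Glo) of KB-V1 cells treated for 72 h at 37 degrees C in phenol-red-free DMEM containing 10% FBS.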
SW480 rereplic: DNA re-replication induction in SW480 cells | Potency, µM (series often up to 46.1 µM), without a hit: top-dose re-replication activation, actives largely listed as activators | 1.8% of 340,000 active | SW480 DNA re-replication, Hoechst DNA content imaging, 48 h; further: % of control where 0% means no effect; nearly all actives have a fitted effect of over 55% in size
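Hoechst fluorescence of nuclei (405 nm excitation, 500-530 nm emission) measured by plate-scanning imager after 48 hr compound exposure at 37 C; re-replication scored as increased number of nuclei with elevated intensity.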
ELG1 DNA repair: ELG1-dependent DNA repair inhibition; Potency, µM (top dose mostly 46.1 µM), without a hit: at the top dose activity change, negative = inhibition, hits mostly inhibitors; 2.3% of 330,000 active; HEK293T ELG1-luciferase reporter, luminescence, 16 h; DNA damage induced by 5-fluorouridine; AID 504467; further: on the % scale 0 is the no-effect control and ±100 the full control effect; nearly all actives have a fitted effect of over 55% in size
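In this reporter screen, reduction of luminescence relative to DMSO vehicle indicated activity. Compounds and 5-fluorouridine were added together to 2,000 cells per well, incubated for 16 hr at 37 °C, then developed with ONE-Glo.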
ELG1 FLuc counter: luciferase inhibition in cell-free luciferin readout for ELG1 hits; shares compounds with ELG1 DNA repair; cell-free firefly luciferase luminescence counter-screen, ViewLux; Potency, µM (titrated, usually from 46.1 µM), for the others: top-dose activity change, negative = inhibition, most hits filed as inhibitors; 3% of 350 active; AID 624247; further: on the % scale 0 is the no-effect control and ±100 the full control effect
ELG1-Luc inh: inhibits ELG1-dependent DNA repair in HEK293T cells, confirmed; shares compounds with ELG1 DNA repair; HEK293T ELG1-luciferase levels, luminescence; cells co-treated with 5-fluorouridine; Potency, µM (series often up to 46.1 µM), without a hit: at the top dose activity change, negative = inhibition, most hits filed as inhibitors; 68% of 670 active; AID 624248; further: on the % scale 0 is the no-effect control and ±100 the full control effect; nearly all actives have a fitted effect of over 55% in size
ELG1-Luc MMS: inhibits ELG1-dependent repair under MMS stimulation in HEK293T cells; shares compounds with ELG1 DNA repair; HEK293T luciferase-tagged ELG1 level, MMS stimulated; Potency, µM (doses to about 46.1 µM), without a hit: at the top dose activity change, negative = inhibition, most hits filed as inhibitors; 53% of 670 active; AID 624249; further: on the % scale 0 is the no-effect control and ±100 the full control effect; nearly all actives have a fitted effect of over 60% in size
ELG1 5-FU: confirmation of ELG1 repair inhibitors: viability with 5FU; shares compounds with ELG1 DNA repair; cell viability with 5-FU, ELG1-dependent repair; Potency, µM (doses to about 46.1 µM), without a hit: top-dose activity change, negative = viability loss, most hits filed as cytotoxic; 670 tested, under 10 active; AID 624250;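 further: ELG1-luc HEK293T cells cotreated with 5-fluorouridine at 10 µM final; viability measured 16 h after compound addition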
ELG1 MMS cell: confirmation of ELG1 repair inhibitors: viability with MMS; shares compounds with ELG1 DNA repair; Cell viability with MMS, ELG1-dependent DNA repair; Potency, µM (titrated, usually from 46.1 µM), inactives show top-dose activity change, negative = viability loss, actives largely listed as cytotoxic; 33% of 670 active;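 further: ELG1-luc HEK293T cells co-treated with 10 µM MMS; viability read 16 h after compound addition; on the % scale 0 is the no-effect control and ±100 the full control effect; nearly all actives have a fitted effect of over 60% in size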
ELG1 unstim viab: unstimulated viability counter-screen for ELG1 repair hits | shares compounds with ELG1 DNA repair | cell viability counter-screen, unstimulated, luminescence | Potency, µM (highest dose often 45.9 µM), inactives show at the top dose activity change, negative = loss of viability, most hits filed as cytotoxic | 8% of 900 active | AID 624252;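 further: compound exposure lasted 16 hours before reading; on the % scale 0 is the no-effect control and ±100 the full control effect; nearly all actives have a fitted effect of over 55% in size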
FLuc biochem: firefly luciferase inhibition counter-screen. shares compounds with ELG1 DNA repair. purified firefly luciferase, luminescence counter-screen. Potency, µM (top dose mostly 57.5 µM), for the others: at the highest dose activity, negative = inhibition, hits mostly inhibitors. 10% of 350 active; further: on the % scale 0 is the no-effect control and ±100 the full control effect
* = called active by the depositor; [ ] = remark or other dose. Most compounds without a hit are left out; they make up all but 8.1% or so of the library. The call rests on the fitted dose curve; in most records, active means well fitted curve in the direction sought with a large enough effect; inconclusive means small, poorly fitted or top-dose-only effect, or another doubt; inactive means no such curve, though single readings can be large; an effect the other way counts as inactive or inconclusive. Potency means the concentration at half of the fitted maximal effect.

Results for Cc1nnc(N2CCC(C(=O)NC(C)C)CC2)c2nn(-c3ccc(Cl)cc3)c(C)c12 ?
KB-3-1 tox: inactive; KB-V1 MDR tox: inactive

What do the screens show for `CN(C)c1ccc(C=Nc2cncc3ccccc23)cc1`?
KB-3-1 tox: inconclusive; KB-V1 MDR tox: inactive; ELG1 FLuc counter: 49.6%; ELG1 unstim viab: -4.8%; FLuc biochem: 0.291µM*

What do the screens show for `Cc1cccc(NC(=O)c2ccc(S(=O)(=O)NCc3ccco3)cc2)n1`?
KB-3-1 tox: inactive; MCF10A rereplic: 10.4%; KB-V1 MDR tox: inconclusive; SW480 rereplic: 11.2%; ELG1 DNA repair: inconclusive

Results for Cn1c(=O)c(C(=O)NNC(=O)c2ccc(Br)cc2)c(O)c2ccccc21 ?
KB-3-1 tox: 25.9µM*; MCF10A rereplic: 23.1µM*; KB-V1 MDR tox: inconclusive; SW480 rereplic: 21.2%; ELG1 DNA repair: inconclusive

What do the screens show for `O=c1[nH]c(=O)n([C@@H]2C[C@H](O)[C@H](CO)O2)cc1C(F)(F)F`?
ELG1 FLuc counter: -8.8%[28.2 µM]; ELG1-Luc inh: inconclusive; ELG1-Luc MMS: -2.9%[23.5 µM]; ELG1 5-FU: -2.9%[23.5 µM]; ELG1 MMS cell: inconclusive; ELG1 unstim viab: 8.3%[15.7 µM]; FLuc biochem: 4.8%[35.2 µM]

Results for COc1ccc2c(c1OC)C(=O)N1c3ccccc3C(=O)N(c3ccccc3)C21 (configuration not stated) ?
KB-3-1 tox: inactive; MCF10A rereplic: inconclusive; KB-V1 MDR tox: inactive; SW480 rereplic: -3.6%[9.22 µM]; ELG1 DNA repair: inconclusive; ELG1 FLuc counter: -11.0%; ELG1-Luc inh: 2.23µM*; ELG1-Luc MMS: 5µM*; ELG1 5-FU: -0.4%; ELG1 MMS cell: inconclusive; ELG1 unstim viab: inconclusive; FLuc biochem: 0.7%

Results for Cc1nc2ccc(C(=O)NCCCn3ccnc3)cn2c1N(C)C(=O)CCc1ccccc1 ?
KB-3-1 tox: inactive; KB-V1 MDR tox: inactive

What do the screens show for `O=S(=O)(c1c(Cl)cc(Br)cc1Cl)N1CCN(C(=S)NC2CC2)CC1`?
KB-3-1 tox: inactive; MCF10A rereplic: inconclusive; KB-V1 MDR tox: inactive; SW480 rereplic: 0.1%; ELG1 DNA repair: 4.11µM*; ELG1-Luc inh: 3.97µM*; ELG1-Luc MMS: 15.8µM*; ELG1 5-FU: inconclusive; ELG1 MMS cell: 14.1µM*; ELG1 unstim viab: -12.4%

What do the screens show for `Cc1cc(N2CCCC2)ccc1NC(=O)COc1cccc(C(F)(F)F)c1`?
KB-3-1 tox: inactive; MCF10A rereplic: 12.5%; KB-V1 MDR tox: inactive; SW480 rereplic: inconclusive; ELG1 DNA repair: inconclusive

How did O=C(O)CSc1c2c(nc3cc(C(=O)Nc4ccc(F)c(Cl)c4)ccc13)CCC2 do in these assays?
KB-3-1 tox: inactive; KB-V1 MDR tox: inactive

How did COc1cc(OC)cc(-c2cc3cc4c(cc3cn2)OCO4)c1 do in these assays?
KB-3-1 tox: inconclusive; MCF10A rereplic: inconclusive; KB-V1 MDR tox: inconclusive; SW480 rereplic: 2.59µM*; ELG1 DNA repair: inconclusive; ELG1 unstim viab: inconclusive

Results for CNC1=CC(=O)CC(c2ccccc2)C1 (configuration not stated) ?
KB-3-1 tox: inactive; MCF10A rereplic: inconclusive; KB-V1 MDR tox: inactive; SW480 rereplic: inconclusive; ELG1 DNA repair: -6.0%

How did CCN1CCN(S(=O)(=O)c2cc(OCC(=O)NC3CCCCC3)c(C)cc2Cl)CC1 do in these assays?
KB-3-1 tox: inconclusive; MCF10A rereplic: inconclusive; KB-V1 MDR tox: inconclusive; SW480 rereplic: 3.5%; ELG1 DNA repair: inconclusive; ELG1-Luc inh: -16.1%; ELG1-Luc MMS: 3.15µM*; ELG1 5-FU: -11.4%; ELG1 MMS cell: 2.5µM*; ELG1 unstim viab: inconclusive

Results for COC(=O)c1ccc2c(=O)n(CCCCCC(=O)N3CCN(c4ccc(Cl)cc4)CC3)c(=O)[nH]c2c1 ?
KB-3-1 tox: inactive; KB-V1 MDR tox: inactive

How did CC(C)Nc1nc(Nc2ccc(C(N)=O)cc2)c2sccc2n1 do in these assays?
KB-3-1 tox: inactive; KB-V1 MDR tox: inactive

Results for COc1ccc2nc(N=Nc3ccc(O)c4ccccc34)sc2c1 ?
KB-3-1 tox: inconclusive; MCF10A rereplic: 8.2µM*; KB-V1 MDR tox: inconclusive; SW480 rereplic: inconclusive; ELG1 DNA repair: inconclusive

How did CC1CCCCC12NC(=O)N(CC(=O)N1CCN(c3ncccn3)CC1)C2=O (configuration not stated) do in these assays?
KB-3-1 tox: inactive; MCF10A rereplic: -2.5%; KB-V1 MDR tox: inactive; SW480 rereplic: -12.8%; ELG1 DNA repair: 19.5%
